Laboratory results from PubChem BioAssay (NCI).
This is part of a sample that, as a whole, favours compounds with a hit. Of some 79,000 tested, about 15% had one in any assay. Calls of active or inactive are those of the source. Cut-off read from the data, not from the text of the source: active = growth inhibition above about 70%; inactive = the rest.

Key:
[1] = NCI Yeast Anticancer Drug Screen. Data for the rad52 strain (AID 147);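 note: 0% = growth of vehicle-treated control cultures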; settings: S. cerevisiae rad52 mutant growth inhibition, active compounds read high
Procedure, shortened: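 Read-out: growth inhibition versus vehicle-treated controls. Cells were a DNA repair-deficient yeast strain treated with compounds.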

[2] = NCI Yeast Anticancer Drug Screen. Data for the rad50EPP+ strain (AID 151);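 note: 0% = growth of vehicle-treated control cultures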; settings: S. cerevisiae rad50 mutant strain, active compounds read high
Procedure, shortened: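 Growth inhibition read against vehicle controls in rad50EPP+ yeast, a strain altered in DNA damage repair, after compound exposure.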

[3] = NCI Yeast Anticancer Drug Screen. Data for the mgt1 strain (AID 153); settings: S. cerevisiae mgt1 mutant growth inhibition, active compounds read high
Procedure, shortened: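 mgt1 yeast grown with test compound; read-out is growth inhibition versus vehicle-treated cultures.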

[4] = NCI Yeast Anticancer Drug Screen. Data for the rad50 strain (AID 155);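 note: 0% = growth of vehicle-only cultures of the same strain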; settings: S. cerevisiae rad50 strain growth inhibition, active compounds read high
Procedure, shortened: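 Vehicle-treated cultures provide the reference for the growth inhibition reported for compound-exposed, repair-deficient yeast.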

[5] = NCI Yeast Anticancer Drug Screen. Data for the mec2-1 strain (AID 157); settings: S. cerevisiae mec2-1 strain, active compounds read high
Procedure, shortened: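 Yeast mec2-1 mutant treated with compound. Readout: growth inhibition vs vehicle controls.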

[6] = NCI Yeast Anticancer Drug Screen. Data for the rad14 strain (AID 159);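 note: 0% = growth of vehicle-treated control cultures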; settings: S. cerevisiae rad14 strain growth inhibition, active compounds read high
Procedure, shortened: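 Inhibition of growth is reported for a repair-deficient yeast mutant following compound treatment, calculated relative to cultures that received vehicle.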

[7] = NCI Yeast Anticancer Drug Screen. Data for the sgs1 mgt1 strain (AID 161);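 note: 0% = growth of cultures given vehicle only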; settings: S. cerevisiae sgs1 mgt1 strain, active compounds read high
Procedure, shortened: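 Inhibition of yeast growth, normalised to vehicle-treated controls, is reported for a strain bearing genetic alterations in DNA damage repair.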

[8] = NCI Yeast Anticancer Drug Screen. Data for the CLN2oe strain (AID 163);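 note: 0% = growth of vehicle-only control cultures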; settings: S. cerevisiae CLN2oe strain, active compounds read high
Procedure, shortened: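 Read-out: yeast growth inhibition, expressed relative to vehicle-only controls. The strain bears an engineered cell-cycle alteration.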

[9] = NCI Yeast Anticancer Drug Screen. Data for the cln2 rad14 strain (AID 165);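 note: 0% = growth equal to vehicle treated cultures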; settings: S. cerevisiae cln2 rad14 strain, active compounds read high
Procedure, shortened: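 cln2 rad14 yeast strain; compound exposure; growth inhibition read vs vehicle controls.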

[10] = NCI Yeast Anticancer Drug Screen. Data for the bub3 strain (AID 167); settings: S. cerevisiae bub3 mutant strain, active compounds read high
Procedure, shortened: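 Mutant yeast screening strain plus compound; vehicle-treated cultures serve as the 0% inhibition reference.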

[11] = NCI Yeast Anticancer Drug Screen. Data for the wt2 strain (AID 169); settings: S. cerevisiae wt2 strain growth inhibition, active compounds read high
Procedure, shortened: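 Read-out: growth inhibition versus vehicle-treated control cultures after compound exposure of the yeast strain.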

[12] = NCI Yeast Anticancer Drug Screen. Data for the mlh1 strain (AID 171);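 note: 0% = growth of vehicle-treated control cultures of the same strain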; settings: S. cerevisiae mlh1 strain growth inhibition, active compounds read high
Procedure, shortened: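 Read-out: growth inhibition versus vehicle controls. Strain: engineered yeast with a defined DNA repair or cell cycle defect, compound-treated.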

[13] = NCI Yeast Anticancer Drug Screen. Data for the sgs1 strain (AID 173);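 note: 0% = growth of vehicle-only control cultures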; settings: S. cerevisiae sgs1 mutant, active compounds read high
Procedure, shortened: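 Read-out: yeast growth inhibition relative to vehicle controls, following compound exposure of a strain with a defined DNA repair/cell cycle alteration.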

[14] = NCI Yeast Anticancer Drug Screen. Data for the mlh1 rad18 strain (AID 175); settings: S. cerevisiae mlh1 rad18 strain growth inhibition, active compounds read high
Procedure, shortened: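 Yeast w/ defined DNA-repair lesions; compound exposure; growth vs vehicle controls → % inhibition.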

[15] = NCI Yeast Anticancer Drug Screen. Data for the rad18 strain (AID 177); settings: S. cerevisiae rad18 mutant growth inhibition, active compounds read high
Procedure, shortened: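 Readout: growth inhibition vs vehicle controls. Cells: genetically altered yeast strain, DNA repair defect.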

[16] = at 5.0 µM (retest, dose inferred, filed as 0.5)
[17] = at 50.0 µM (retest, dose inferred, filed as 5.0)

Measured: growth inhibition

Cc1oc2ccccc2c(=O)c1Cn1nnc2ccccc21
active: [4]; at 100.0 µM 73%
inactive: [1]; at 1.2 µM -1% | [1]; at 3.7 µM -2% | [1]; at 11.0 µM 0% | [1]; at 33.0 µM 9% | [1]; at 100.0 µM 56% | [2]; at 1.2 µM -1% | [2]; at 3.7 µM 3% | [2]; at 11.0 µM 8% | [2]; at 33.0 µM 17% | [2]; at 100.0 µM 35% | [3]; at 1.2 µM 0% | [3]; at 3.7 µM 2% | [3]; at 11.0 µM 0% | [3]; at 33.0 µM 2% | [3]; at 100.0 µM 26% | [4]; at 1.2 µM -3% | [4]; at 3.7 µM -1% | [4]; [16] -20% | [4]; at 11.0 µM -1% | [4]; at 33.0 µM 13% | [4]; [17] 47% | [4]; at 50.0 µM 4.55% | [5]; at 1.2 µM -2% | [5]; at 3.7 µM -3% | [5]; [16] 1% | [5]; at 11.0 µM -2% | [5]; at 33.0 µM 1% | [5]; [17] 5% | [5]; at 50.0 µM 14.6% | [5]; at 100.0 µM 36% | [6]; at 1.2 µM -1% | [6]; at 3.7 µM -1% | [6]; at 11.0 µM 1% | [6]; at 33.0 µM 8% | [6]; at 100.0 µM 36% | [7]; [16] -1% | [7]; [17] 22% | [7]; at 50.0 µM 16.9% | [8]; at 1.2 µM 0% | [8]; at 3.7 µM 0% | [8]; at 11.0 µM -4% | [8]; at 33.0 µM -5% | [8]; at 100.0 µM 19% | [9]; [16] 9% | [9]; [17] 50% | [9]; at 50.0 µM 15.7% | [10]; at 1.2 µM -1% | [10]; at 3.7 µM -2% | [10]; [16] 3% | [10]; at 11.0 µM 0% | [10]; at 33.0 µM 10% | [10]; [17] 41% | [10]; at 50.0 µM 21.9% | [10]; at 100.0 µM 67% | [11]; at 1.2 µM -2% | [11]; at 3.7 µM -2% | [11]; at 11.0 µM -1% | [11]; at 33.0 µM 0% | [11]; at 100.0 µM 32% | [12]; at 1.2 µM -1% | [12]; at 3.7 µM -2% | [12]; at 11.0 µM -2% | [12]; at 33.0 µM 1% | [12]; at 100.0 µM 43% | [13]; at 1.2 µM 0% | [13]; at 3.7 µM 1% | [13]; at 11.0 µM 2% | [13]; at 33.0 µM 12% | [13]; at 100.0 µM 68% | [14]; [16] -1% | [14]; [17] 27% | [14]; at 50.0 µM -11.3% | [15]; at 1.2 µM -2% | [15]; at 3.7 µM -2% | [15]; at 11.0 µM 1% | [15]; at 33.0 µM 15% | [15]; at 100.0 µM 55%

O=C1c2cccc3cccc(c23)C(=O)N1O
active: [1]; at 100.0 µM 84% | [2]; at 100.0 µM 89% | [3]; at 33.0 µM 81% | [3]; at 100.0 µM 95% | [4]; [17] 99% | [4]; at 50.0 µM 84.4% | [4]; at 100.0 µM 89% | [5]; [17] 98% | [5]; at 50.0 µM 87.3% | [5]; at 100.0 µM 94% | [6]; at 33.0 µM 92% | [6]; at 100.0 µM 97% | [7]; [16] 90% | [7]; [17] 98% | [7]; at 50.0 µM 90.3% | [8]; at 33.0 µM 92% | [8]; at 100.0 µM 99% | [9]; [16] 71% | [9]; [17] 98% | [10]; [16] 93% | [10]; at 11.0 µM 83% | [10]; at 33.0 µM 97% | [10]; [17] 98% | [10]; at 50.0 µM 83.3% | [10]; at 100.0 µM 98% | [11]; at 11.0 µM 92% | [11]; at 33.0 µM 98% | [11]; at 100.0 µM 99% | [12]; at 100.0 µM 90% | [13]; at 100.0 µM 91% | [14]; [17] 99% | [14]; at 50.0 µM 86.4% | [15]; at 100.0 µM 81%
inactive: [1]; at 1.2 µM -3% | [1]; at 3.7 µM 3% | [1]; at 11.0 µM 1% | [1]; at 33.0 µM 24% | [2]; at 1.2 µM -3% | [2]; at 3.7 µM -2% | [2]; at 11.0 µM -1% | [2]; at 33.0 µM 28% | [3]; at 1.2 µM -8% | [3]; at 3.7 µM 4% | [3]; at 11.0 µM 23% | [4]; at 1.2 µM 9% | [4]; at 3.7 µM 13% | [4]; [16] 13% | [4]; at 11.0 µM 13% | [4]; at 33.0 µM 54% | [5]; at 1.2 µM 5% | [5]; at 3.7 µM -5% | [5]; [16] 33% | [5]; at 11.0 µM 4% | [5]; at 33.0 µM 36% | [6]; at 1.2 µM 16% | [6]; at 3.7 µM 13% | [6]; at 11.0 µM 46% | [8]; at 1.2 µM 6% | [8]; at 3.7 µM 8% | [8]; at 11.0 µM 29% | [9]; at 50.0 µM 47.1% | [10]; at 1.2 µM 4% | [10]; at 3.7 µM 18% | [11]; at 1.2 µM 3% | [11]; at 3.7 µM 17% | [12]; at 1.2 µM -11% | [12]; at 3.7 µM -10% | [12]; at 11.0 µM 0% | [12]; at 33.0 µM 57% | [13]; at 1.2 µM 14% | [13]; at 3.7 µM 8% | [13]; at 11.0 µM 19% | [13]; at 33.0 µM 67% | [14]; [16] 23% | [15]; at 1.2 µM 6% | [15]; at 3.7 µM 3% | [15]; at 11.0 µM 13% | [15]; at 33.0 µM 41%
